# Assay results taken from PubChem BioAssay AID1211 (NMMLSC, 2008).
# The source made the active and inactive calls. No rule for the calls is given here.
# Biological target: Estrogen receptor (Homo sapiens) (UniProt P03372)
# Assay: ERalpha ligand binders by competition, primary screen, cell-based, Cos7 ERalpha-GFP, flow cytometry (AID 1211);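 also: 0% = DMSO vehicle wells and 100% = no E2-Alexa633 signal left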
# Details: fluorescent ligand competition, at 10 µM, stronger effect = higher value
# Chain of Estrogen receptor (Homo sapiens) (P03372 whole entry, looked up): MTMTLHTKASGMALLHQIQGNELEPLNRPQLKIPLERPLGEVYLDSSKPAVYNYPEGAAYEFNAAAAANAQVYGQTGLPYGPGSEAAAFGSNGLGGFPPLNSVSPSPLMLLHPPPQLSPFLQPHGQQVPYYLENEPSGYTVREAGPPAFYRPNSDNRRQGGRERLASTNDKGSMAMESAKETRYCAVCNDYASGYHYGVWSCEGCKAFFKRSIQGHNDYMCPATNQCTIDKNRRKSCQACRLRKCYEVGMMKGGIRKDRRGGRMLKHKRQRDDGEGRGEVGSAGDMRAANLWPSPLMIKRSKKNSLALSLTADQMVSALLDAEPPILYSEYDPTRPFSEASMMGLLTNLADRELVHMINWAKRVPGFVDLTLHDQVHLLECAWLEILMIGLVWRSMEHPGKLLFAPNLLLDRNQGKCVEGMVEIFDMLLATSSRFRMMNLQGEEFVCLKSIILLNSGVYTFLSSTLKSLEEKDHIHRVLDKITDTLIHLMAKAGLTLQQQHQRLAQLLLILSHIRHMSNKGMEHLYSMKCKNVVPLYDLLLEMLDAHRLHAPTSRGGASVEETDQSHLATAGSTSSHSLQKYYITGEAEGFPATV
row,Compound,inhibition of ligand binding
1,O=C1c2ccccc2NC(c2ccc(O)cc2)N1/N=C/c1ccc(O)cc1 (stereo not drawn),32% (inactive)
2,Cc1noc(C)c1COC(=O)c1cc2c3ccccc3n(C)c2s1,41% (inactive)
3,CCOC(=O)c1c(/N=C/c2ccc(O)cc2O)sc2c1CCC2,58% (inactive)
4,COc1cccc(-n2nnnc2SCC(=O)Nc2ccc(C(C)=O)cc2)c1,38% (inactive)
5,O=C(Oc1ccc(-c2cnc3ccccc3n2)cc1)c1ccc(Br)o1,58% (inactive)
6,CCOc1ccc(Nc2oc(-c3ccccc3Cl)nc2C#N)cc1,29% (inactive)
7,Oc1ccc(-c2csc(-c3c[nH]c4ccccc34)n2)c(O)c1,57% (inactive)
8,CCn1c(SCC(=O)Nc2ccc3c(c2)oc2ccccc23)nnc1-c1ccc(N)cc1,44% (inactive)
9,O=C(CCCn1c(=S)[nH]c2cc3c(cc2c1=O)OCO3)N1CCN(c2ccc(Cl)cc2)CC1,30% (inactive)
10,COC(=O)c1ccc(CC(=O)c2ccc(O)cc2O)o1,32% (inactive)
11,Cc1ccccc1OCC1Cc2c(nc(N)c(C#N)c2N)O1 (stereo not drawn),31% (inactive)
12,Cc1cc(=O)[nH]c(SCC(=O)NCc2ccco2)n1,19% (inactive)
13,CCOC(=O)Cn1cnc2sc3c(c2c1=O)CCC3,23% (inactive)
14,CCCN(CCC)S(=O)(=O)c1ccc(NC(=O)Cc2cccs2)cc1,34% (inactive)
15,Oc1ccccc1N=Nc1nc(-c2ccccc2)c(-c2ccccc2)[nH]1,52% (inactive)
16,COc1cccc([C@@H]2Oc3ccc(OC)cc3C(=O)[C@H]2O)c1,37% (inactive)
17,COCCOC(=O)c1[nH]c2c(c1C)C(=O)CC(c1ccco1)C2 (stereo not drawn),2% (inactive)
18,COc1cccc(C(=O)NC2CCN(C(=O)N3c4ccccc4Sc4ccccc43)CC2)c1,60% (inactive)
19,Cc1ccc(-n2c(=O)c(C#N)cc3c(=O)n4cccc(C)c4nc32)cc1,53% (inactive)
20,Cc1csc2nc(CCNS(=O)(=O)c3ccc4c(c3)OCCO4)cn12,38% (active)

row,Compound,inhibition of ligand binding
1,CC1(C)OC(C)(C)/C(=C/Nc2ccc(O)cc2)C1=O,10% (inactive)
2,Oc1ccc(/C=N/n2c(-c3ccco3)csc2=Nc2cccnc2)c(O)c1,49% (inactive)
3,CCCCCCNC(=O)c1cc(-c2ccco2)nc2ccccc12,40% (inactive)
4,Cc1ccccc1CSCC(=O)NC(=O)NCc1ccco1,53% (inactive)
5,Cn1c(SCC(=O)Nc2sccc2C#N)nnc1-c1ccccc1,17% (inactive)
6,COCCNC(=O)c1c(N)n(/N=C/c2cccs2)c2nc3ccccc3nc12,41% (inactive)
7,COc1ccc(N=Cc2sc(O)c3ccccc23)cc1,37% (inactive)
8,COc1ccc(C2Nc3ccccc3C(=O)N2Cc2ccccc2)cc1Cn1nnc2ccccc21 (stereo not drawn),54% (inactive)
9,CCN(CC)c1ccc2c(c1)oc(=O)c1c(Cl)cc(=O)oc12,23% (inactive)
10,COc1ccc(C2CC(c3c(-c4ccccc4)c4cc(Cl)ccc4[nH]c3=O)=NN2S(C)(=O)=O)cc1OC (stereo not drawn),29% (inactive)
11,O=C(O)C1Nc2c(O)cc(Cl)c([N+](=O)[O-])c2C2C=CCC12 (stereo not drawn),50% (inactive)
12,COC(=O)c1ccc(-c2n[nH]c(=O)c3ccccc23)cc1,0% (inactive)
13,COc1ccc(OC)c(NC(=O)CSc2nc3ccccc3c3nc4ccccc4n23)c1,26% (inactive)
14,CC12CCC(=O)N1C(C(=O)OCC(=O)Nc1sccc1C#N)CS2 (stereo not drawn),47% (active)
15,CC(=O)OC1CC(C)(C)N(OC(=O)c2ccc(N)cc2)C(C)(C)C1,6% (inactive)
16,Cc1cc(-c2nn3c(-c4ccccc4)nnc3s2)c2ccccc2n1,23% (inactive)
17,O=C(Cn1c(=O)n(Cc2ccco2)c(=O)c2c3c(sc21)CCCCC3)Nc1ccccc1,51% (inactive)
18,COc1ccc(OC)c(C(=O)CSc2nnc(-c3ccc(OC)c(OC)c3)o2)c1,23% (inactive)
19,Cc1cc(O)ccc1C1(c2ccc(O)cc2C)OC(=O)c2ccccc21,28% (inactive)

# Same assay, conditions: fluorescent ligand competition, binding inhibition, at 0.1 µM, stronger effect = higher value
row,Compound,inhibition of ligand binding
1,O=C1c2ccccc2NC(c2ccc(O)cc2)N1/N=C/c1ccc(O)cc1 (stereo not drawn),65%
2,Cc1noc(C)c1COC(=O)c1cc2c3ccccc3n(C)c2s1,33%
3,CCOC(=O)c1c(/N=C/c2ccc(O)cc2O)sc2c1CCC2,42%
4,COc1cccc(-n2nnnc2SCC(=O)Nc2ccc(C(C)=O)cc2)c1,45%
5,O=C(Oc1ccc(-c2cnc3ccccc3n2)cc1)c1ccc(Br)o1,1%
6,CCOc1ccc(Nc2oc(-c3ccccc3Cl)nc2C#N)cc1,35%
7,Oc1ccc(-c2csc(-c3c[nH]c4ccccc34)n2)c(O)c1,45%
8,CCn1c(SCC(=O)Nc2ccc3c(c2)oc2ccccc23)nnc1-c1ccc(N)cc1,10%
9,O=C(CCCn1c(=S)[nH]c2cc3c(cc2c1=O)OCO3)N1CCN(c2ccc(Cl)cc2)CC1,27%
10,COC(=O)c1ccc(CC(=O)c2ccc(O)cc2O)o1,9%
11,Cc1ccccc1OCC1Cc2c(nc(N)c(C#N)c2N)O1 (stereo not drawn),13%
12,Cc1cc(=O)[nH]c(SCC(=O)NCc2ccco2)n1,8%
13,CCOC(=O)Cn1cnc2sc3c(c2c1=O)CCC3,13%
14,CCCN(CCC)S(=O)(=O)c1ccc(NC(=O)Cc2cccs2)cc1,18%
15,Oc1ccccc1N=Nc1nc(-c2ccccc2)c(-c2ccccc2)[nH]1,27%
16,COc1cccc([C@@H]2Oc3ccc(OC)cc3C(=O)[C@H]2O)c1,43%
17,COCCOC(=O)c1[nH]c2c(c1C)C(=O)CC(c1ccco1)C2 (stereo not drawn),8%
18,COc1cccc(C(=O)NC2CCN(C(=O)N3c4ccccc4Sc4ccccc43)CC2)c1,13%
19,Cc1ccc(-n2c(=O)c(C#N)cc3c(=O)n4cccc(C)c4nc32)cc1,32%
20,Cc1csc2nc(CCNS(=O)(=O)c3ccc4c(c3)OCCO4)cn12,77%

row,Compound,inhibition of ligand binding
1,CC1(C)OC(C)(C)/C(=C/Nc2ccc(O)cc2)C1=O,12%
2,Oc1ccc(/C=N/n2c(-c3ccco3)csc2=Nc2cccnc2)c(O)c1,21%
3,CCCCCCNC(=O)c1cc(-c2ccco2)nc2ccccc12,44%
4,Cc1ccccc1CSCC(=O)NC(=O)NCc1ccco1,27%
5,Cn1c(SCC(=O)Nc2sccc2C#N)nnc1-c1ccccc1,24%
6,COCCNC(=O)c1c(N)n(/N=C/c2cccs2)c2nc3ccccc3nc12,6%
7,COc1ccc(N=Cc2sc(O)c3ccccc23)cc1,36%
8,COc1ccc(C2Nc3ccccc3C(=O)N2Cc2ccccc2)cc1Cn1nnc2ccccc21 (stereo not drawn),19%
9,CCN(CC)c1ccc2c(c1)oc(=O)c1c(Cl)cc(=O)oc12,4%
10,COc1ccc(C2CC(c3c(-c4ccccc4)c4cc(Cl)ccc4[nH]c3=O)=NN2S(C)(=O)=O)cc1OC (stereo not drawn),37%
11,O=C(O)C1Nc2c(O)cc(Cl)c([N+](=O)[O-])c2C2C=CCC12 (stereo not drawn),20%
12,COC(=O)c1ccc(-c2n[nH]c(=O)c3ccccc23)cc1,16%
13,COc1ccc(OC)c(NC(=O)CSc2nc3ccccc3c3nc4ccccc4n23)c1,60%
14,CC12CCC(=O)N1C(C(=O)OCC(=O)Nc1sccc1C#N)CS2 (stereo not drawn),89%
15,CC(=O)OC1CC(C)(C)N(OC(=O)c2ccc(N)cc2)C(C)(C)C1,7%
16,Cc1cc(-c2nn3c(-c4ccccc4)nnc3s2)c2ccccc2n1,24%
17,O=C(Cn1c(=O)n(Cc2ccco2)c(=O)c2c3c(sc21)CCCCC3)Nc1ccccc1,39%
18,COc1ccc(OC)c(C(=O)CSc2nnc(-c3ccc(OC)c(OC)c3)o2)c1,58%
19,Cc1cc(O)ccc1C1(c2ccc(O)cc2C)OC(=O)c2ccccc21,64%
